Six1-Eya2 blk: qHTS Assay for Inhibitors of the Six1/Eya2 Interaction; 0.56% of 360,000 active; AID 651725, 2012; activity change, % (test concentration not listed); Homeobox protein SIX1 (Homo sapiens) + Protein phosphatase EYA2 (Homo sapiens), …; AlphaScreen GST-Six1/His-Eya2 binding, biochemical; hits give low values; in the data active = activity change below about -65%; inconclusive = mostly about -30% to -63%
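Compounds are tested against tagged Six1 and Eya2 proteins bridged by glutathione donor and nickel acceptor beads; after a one-hour incubation at 37 °C without light, AlphaScreen emission is recorded.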
PKM2 act: qHTS Assay for Activators of Human Muscle isoform 2 Pyruvate Kinase. purified PKM2, Kinase-Glo ATP luminescence, activation; response scale: 0% is enzyme alone, no compound. Potency, µM (top dose mostly 57.5 µM), without a hit: at the top dose activation, actives largely listed as activators. 0.34% of 260,000 active; note: potency is the fitted concentration of half-maximal effect; nearly all actives have a fitted effect of over 55% in size
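Purified hPK-M2 (>95%) run at intermediate activity with 0.1 mM ADP and 0.5 mM PEP in 50 mM imidazole pH 7.2, KCl, MgCl2; 1 h room temperature. ATP formed read by Kinase-Glo luminescence; normalized to uninhibited and no-enzyme controls.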
CtBP-E1A blk: qHTS Assay for Inhibitors of the CtBP/E1A Interaction. CtBP / adenovirus E1A interaction (AlphaScreen). AlphaScreen GST-E1A/His-CtBP binding, 1536-well; hits give low values. 0.49% of 340,000 active. activity change, % (concentration not given with the values); in the data active = activity change below about -65%; inconclusive = mostly about -30% to -63%
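AlphaScreen with 125 nM GST-E1A and 125 nM His-CtBP (5X stocks) in Tris pH 8.0, 300 mM NaCl, BSA, Tween 20, TCEP. Compounds preincubated 2 h at 37 deg C, then glutathione donor/nickel acceptor beads added for 1 h at 37 deg C in dark.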
VP16 counter: VP16 counterscreen qHTS for inhibitors of ROR gamma transcriptional activity | Drosophila S2 Gal4-VP16 UAS-luciferase, luminescence, 20 h | Potency, µM (highest dose often 53.6 µM), for the others: at the highest dose activity, negative = inhibition, actives largely listed as inhibitors | 3.5% of 310,000 active;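 note: Gal4-VP16 expression switched on by copper sulfate through the metallothionein promoter; potency is the fitted concentration of half-maximal effect; nearly all actives have a fitted effect of over 50% in size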
RORg inh: qHTS for inhibitors of ROR gamma transcriptional activity; 5.4% of 310,000 active; Nuclear receptor ROR-gamma (Mus musculus), P51450; AID 2551, 2010; Potency, µM (highest dose often 53.6 µM), inactives show top-dose activity change, negative = inhibition, hits mostly inhibitors; Drosophila S2 Gal4-RORgamma UAS-luciferase reporter, 20 h; note: potency is the fitted concentration of half-maximal effect; nearly all actives have a fitted effect of over 60% in size
Target sequence (P51450 whole entry, looked up, the tested form may be a part): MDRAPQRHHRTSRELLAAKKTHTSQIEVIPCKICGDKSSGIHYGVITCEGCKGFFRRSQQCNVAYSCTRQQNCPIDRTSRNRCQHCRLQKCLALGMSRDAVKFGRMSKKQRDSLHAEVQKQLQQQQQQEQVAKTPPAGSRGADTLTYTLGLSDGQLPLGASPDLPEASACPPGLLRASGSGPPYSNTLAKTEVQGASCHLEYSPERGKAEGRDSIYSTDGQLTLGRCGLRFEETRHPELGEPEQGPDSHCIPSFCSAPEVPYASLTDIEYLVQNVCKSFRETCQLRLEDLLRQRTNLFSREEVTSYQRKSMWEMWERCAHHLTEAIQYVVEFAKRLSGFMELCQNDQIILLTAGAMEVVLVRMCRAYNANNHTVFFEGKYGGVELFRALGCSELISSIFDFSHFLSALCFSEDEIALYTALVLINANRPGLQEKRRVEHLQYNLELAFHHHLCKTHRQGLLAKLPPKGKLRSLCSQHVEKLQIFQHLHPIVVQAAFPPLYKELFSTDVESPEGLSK
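Read-out: Photinus luciferase luminescence; inhibitors lower reporter signal. Insect Schneider cells with Gal4-ROR gamma fusion under metallothionein promoter, UAS reporter; 700 uM final copper sulfate induction, 20 hr, ambient temperature.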
An asterisk follows results filed as active; ? = inconclusive; . = not tested or not shown; [ ] = dose if it differs, or a comment. The list is not random: actives were taken first. Their share in the collection is about 5.6%. Unless noted, calls come from the whole dose curve; as a rule, active = well fitted curve in the direction sought with a large enough effect; inconclusive = small, poorly fitted or top-dose-only effect, or another doubt; inactive = no such curve, though single readings can be large; an effect the other way counts as inactive or inconclusive. % is set by controls: 0 for no effect and ±100 for the full control effect.

SMILES | Six1-Eya2 blk | PKM2 act | CtBP-E1A blk | VP16 counter | RORg inh
NC(=O)c1cc[n+](CC(=O)NC(=O)Nc2ccccc2)cc1 | 4 | . | 9 | . | .
CC1CCN(C2=NC(=O)/C(=C/c3ccccc3F)S2)CC1 | -17 | . | -15 | 1% | -18%
COc1ccc(-n2nnnc2S(=O)(=O)CC(=O)N2CCCCC2)cc1 | 3 | 7% | -1 | 4.5µM* | 2.8µM*
Cc1nn(-c2ccc(F)cc2)c(Cl)c1/C=N/NC(=O)c1ccc(O)cc1 | -14 | 1% | 0 | 2.2µM* | ?
CCc1ccc(CSc2nccn2-c2ccccc2)cc1 | ? | -4% | -21 | -28% | 8.9µM*
Cc1nn(C)c(C(=O)Nc2ccc(Cl)c([N+](=O)[O-])c2)c1Cl | 2 | -9% | 0 | -5% | 41%
Cc1ccc(Nc2nnc(SCC(=O)NCC3CCCO3)s2)cc1C (stereo not drawn) | -68* | . | -77* | . | .
O=S(=O)(c1ccc(NC(=S)NN=Cc2ccccc2O)cc1)N1CCCCC1 | -86* | . | -89* | . | .
COc1ccc(OC)c(Nc2nc(=O)c3cccnc3s2)c1 | -9 | 8.9µM* | -15 | 3.2µM* | 4.5µM*
COc1ccc(O)c(/C=N/NC(=O)CCC(=O)Nc2ccc(F)cc2)c1 | ? | . | 5 | -16% | 11µM*
CCCCNCC(=O)Nc1sc(C)c(C)c1C(=O)OCC | 1 | -5% | 13 | ? | 13µM*
CN(NC(N)=O)c1ncc(C(F)(F)F)cc1Cl | 9 | -3% | 0 | 2% | -3%
CC1CCCCN1C(=O)C1COc2ccccc2O1 (stereo not drawn) | 7 | 3% | 3 | -3% | -12%
Cc1ccc(NC(=S)N/N=C/c2ccc(OCCC(C)C)cc2)c(C)c1 | -7 | 1% | -4 | 3.2µM* | 6.3µM*
Oc1ccc(Br)cc1/C=N/N1CCCCC1 | -16 | -13% | -2 | 7% | 26%
Clc1ccc(CN2C3=NCCN3c3ccccc32)cc1Cl | -1 | -1% | -1 | -16% | 18µM*
O=S(=O)(c1ccc2c(c1)OCCO2)N1CCC(n2cnc3cc(F)ccc32)CC1 | -9 | 7.1µM* | -15 | 3% | ?
Cc1ccc(O)c(N=Nc2ccccc2)n1 | -1 | . | -23 | 2.8µM* | 1µM*
CCCCCC(=O)NC(=S)NNC(=O)CC | -4 | 1% | 13 | -4% | 11µM*
COc1ccc(Cl)cc1C(=O)NC(=S)Nc1ccccc1N1CCOCC1 | -6 | 1% | -13 | . | .
CSc1ccccc1NC(=O)C(=O)c1c[nH]c2ccccc12 | -5 | 4% | 0 | ? | -1%
CN1CCN(c2nc(-c3ccc(Cl)cc3Cl)nc3ccccc23)CC1 | -9 | . | . | -2% | -5%
CCCN=C(C)c1c(-c2ccccc2)[nH]n(-c2nc3ccccc3s2)c1=O | -1 | -1% | 2 | -25% | 2.5µM*
CCOC(=O)c1c(-c2ccc(OC)cc2)oc2c1C(OC(C)=O)CCC2 (stereo not drawn) | -1 | . | -2 | . | .
CC1(C)Cc2c(sc3nc(-c4cccs4)n(N)c(=O)c23)CO1 | -3 | 2% | -4 | 16µM* | ?
SMILES | Six1-Eya2 blk | PKM2 act | CtBP-E1A blk | VP16 counter | RORg inh
Nc1nc(-c2ccccc2)ns1 | 7 | . | 0 | . | .
CC(C)(C)C(=O)Nc1ccccc1N1CCN(C(=O)c2ccc(Cl)cc2)CC1 | -15 | 4% | -7 | 1% | 12%
CCCc1c(C(=O)NNc2cccc(Cl)c2)cnn1-c1ccccc1 | -3 | 4% | . | 5% | 26%
COC(=O)Sc1nnc(-c2ccc(Br)cc2)o1 | . | -23% | . | 7% | 18µM*
Cc1ccc(N2C(=O)C3C(C2=O)C(C(=O)c2ccc(Cl)cc2)N2CCCC32)cc1 (stereo not drawn) | -3 | 1% | -2 | 11% | ?
O=C(NC(=S)Nc1ccc(N2CCOCC2)cc1)c1cccc(Cl)c1Cl | 0 | 0% | 3 | 5µM* | 3.2µM*
CC(C)C[C@H](NC(=O)c1[nH]cnc1C(=O)Nc1ccc(Cl)cc1)C(=O)OC(C)(C)C | 2 | 0% | -8 | 4µM* | 2.8µM*
COc1ccccc1/C=N/NC(=O)c1ccc(-c2ccccc2)cc1 | -1 | -3% | 3 | ? | 11µM*
CC(=O)c1c(COC(=O)c2ccccc2Cl)nc2ccccc2[n+]1[O-] | -3 | 1% | . | -4% | 23%
Cc1ccc(S(=O)(=O)N2CCCCC2)cc1NC(=O)Cn1cnc2c1c(=O)n(C)c(=O)n2C | 1 | . | 2 | . | .
Cc1ccc2c(c1)N(CC(=O)NCCC1=CCCCC1)C(=O)c1cccnc1O2 | 4 | -3% | -3 | -2% | -11%
COc1cc(OC)cc(-c2c(-c3cccs3)c3cc(-c4ccc(CN5CCOCC5)cc4)ccc3n2C)c1 | -7 | . | -11 | . | .
COc1cc2c(cc1OC)CN(C(=S)NC(=O)c1ccccc1)CC2 | 6 | 3% | . | 3.2µM* | 5.6µM*
CC(=O)NC(=S)Nc1ccc(NC(=O)c2cccs2)cc1 | 6 | -5% | 6 | 29% | 44%
COc1cccc(/C=N/N(C)C2=NS(=O)(=O)c3ccccc32)c1O | -21 | . | -15 | 2% | -19%
Cc1cccc(N2C(=O)C(Cl)=C(N3CCOCC3)C2=O)c1 | -13 | ? | 5 | ? | 6%
C#CCSc1cc(C(F)(F)F)nc(-c2ccccn2)n1 | -3 | -1% | 6 | -6% | 10µM*
COc1ccc(C(=O)O/N=C(/c2ccccc2)c2ccncc2)cc1 | 4 | -1% | . | -25% | 22%
Cc1nnc2sc(SCC(=O)Nc3ccc(Br)cc3)nn2c1=O | -87* | 12% | 15 | 9% | -24%

Screening data (PubChem BioAssay)
